Laboratory results: PubChem BioAssay (EPA / NIEHS)
Calls of active or inactive are those of the source. How the source made its calls: active means hit-call score of the fitted dose curve at least 0.9, where 1 is the maximum; inactive means score below 0.9.

Experiments:
[1] = ATG_PBREM_CIS: Attagene CIS-FACTORIAL HepG2 Assay for human Phenobarbital-responsive Enhancer Module (PBREM) (AID 2282955); conditions: HepG2 PBREM cis-reporter, Attagene multiplexed transcription; actives raise or lower the signal
Outline: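 Fluorescence of labelled reporter cDNA fragments, resolved by capillary electrophoresis, gives mRNA induction in transfected HepG2 cells treated for 24 h; DMSO serves as negative control and baseline.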

[2] = molecular target: Paired box protein Pax-6 (Homo sapiens) (UniProt P26367); experiment: ATG_Pax6_CIS: Attagene CIS-FACTORIAL HepG2 Assay for human Paired Box 6 (PAX6) (AID 2282956); conditions: HepG2 CIS-FACTORIAL PAX6 reporter transcription, RNA readout; actives raise or lower the signal
Chain of Paired box protein Pax-6 (Homo sapiens) (P26367 whole entry, looked up): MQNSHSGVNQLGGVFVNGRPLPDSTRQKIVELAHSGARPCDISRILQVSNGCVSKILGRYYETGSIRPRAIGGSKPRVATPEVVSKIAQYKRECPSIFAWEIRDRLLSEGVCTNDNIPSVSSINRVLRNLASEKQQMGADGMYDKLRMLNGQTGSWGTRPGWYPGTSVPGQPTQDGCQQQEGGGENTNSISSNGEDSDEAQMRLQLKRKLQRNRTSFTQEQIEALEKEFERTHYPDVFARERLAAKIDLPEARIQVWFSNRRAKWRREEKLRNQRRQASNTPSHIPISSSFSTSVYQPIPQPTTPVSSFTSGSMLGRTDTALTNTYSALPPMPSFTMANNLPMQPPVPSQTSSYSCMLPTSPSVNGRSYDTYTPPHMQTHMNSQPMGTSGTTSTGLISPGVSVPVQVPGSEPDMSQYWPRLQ
Outline: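 Fluorescent RT-PCR products separated by capillary electrophoresis report PAX6-linked promoter mRNA in HepG2 cells 24 h post-dose. Curves fitted bidirectionally, DMSO as negative control.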

[3] = ATG_PXRE_CIS: Attagene CIS-FACTORIAL HepG2 Assay for human Pregnane X Receptor Element (PXRE) (AID 2282957); conditions: HepG2 Attagene CIS-FACTORIAL PXRE reporter, mRNA; actives raise or lower the signal
Outline: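 Bidirectional activity, baselined to DMSO, derived from reporter mRNA fluorescence (RT-PCR plus capillary electrophoresis) in HepG2 cells bearing cis-promoter reporter units, 24 h exposure.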

[4] = ATG_PPRE_CIS: Attagene CIS-FACTORIAL HepG2 Assay for human Peroxisome Proliferator-activated Response Element (PPRE) (AID 2282958); conditions: HepG2 PPRE cis-element reporter, Attagene transcription factor profiling; actives raise or lower the signal
Outline: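 Cells are first transfected transiently with the multiplexed reporter library, then dosed for 24 h. Total RNA is reverse-transcribed, amplified, fluorescently end-labeled and HpaI-cut before capillary electrophoresis; activity is fitted bidirectionally against DMSO controls.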

[5] = ATG_RORE_CIS: Attagene CIS-FACTORIAL HepG2 Assay for human RAR-related Orphan Receptor Element (RORE) (AID 2282959); conditions: HepG2 Attagene cis-factorial RORE reporter, mRNA; actives raise or lower the signal
Outline: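 Cells were HepG2 carrying transfected cis-regulated reporter constructs, dosed for 24 hours. Total RNA was reverse-transcribed and reporter cDNA amplified, fluorescently labeled and sized by capillary electrophoresis. Activity was fitted bidirectionally relative to DMSO.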

[6] = ATG_Sox_CIS: Attagene CIS-FACTORIAL HepG2 Assay for human SRY-box transcription factor (SOX) (AID 2282960); conditions: HepG2 Attagene cis-factorial SOX reporter, mRNA; actives raise or lower the signal
Outline: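 Transient MRTU transfection of HepG2; 24 h compound incubation; TriZol RNA, oligo(dT) RT, PCR, 6-FAM primer extension, HpaI cut, CE. Bidirectional fit, DMSO = baseline.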

[7] = molecular target: Transcription factor Sp1 (Homo sapiens) (UniProt P08047); experiment: ATG_Sp1_CIS: Attagene CIS-FACTORIAL HepG2 Assay for human Specificity Protein 1 (Sp1) (AID 2282961); conditions: HepG2 Sp1 cis-reporter transcription, actives raise or lower the signal
Chain of Transcription factor Sp1 (Homo sapiens) (P08047 whole entry, looked up): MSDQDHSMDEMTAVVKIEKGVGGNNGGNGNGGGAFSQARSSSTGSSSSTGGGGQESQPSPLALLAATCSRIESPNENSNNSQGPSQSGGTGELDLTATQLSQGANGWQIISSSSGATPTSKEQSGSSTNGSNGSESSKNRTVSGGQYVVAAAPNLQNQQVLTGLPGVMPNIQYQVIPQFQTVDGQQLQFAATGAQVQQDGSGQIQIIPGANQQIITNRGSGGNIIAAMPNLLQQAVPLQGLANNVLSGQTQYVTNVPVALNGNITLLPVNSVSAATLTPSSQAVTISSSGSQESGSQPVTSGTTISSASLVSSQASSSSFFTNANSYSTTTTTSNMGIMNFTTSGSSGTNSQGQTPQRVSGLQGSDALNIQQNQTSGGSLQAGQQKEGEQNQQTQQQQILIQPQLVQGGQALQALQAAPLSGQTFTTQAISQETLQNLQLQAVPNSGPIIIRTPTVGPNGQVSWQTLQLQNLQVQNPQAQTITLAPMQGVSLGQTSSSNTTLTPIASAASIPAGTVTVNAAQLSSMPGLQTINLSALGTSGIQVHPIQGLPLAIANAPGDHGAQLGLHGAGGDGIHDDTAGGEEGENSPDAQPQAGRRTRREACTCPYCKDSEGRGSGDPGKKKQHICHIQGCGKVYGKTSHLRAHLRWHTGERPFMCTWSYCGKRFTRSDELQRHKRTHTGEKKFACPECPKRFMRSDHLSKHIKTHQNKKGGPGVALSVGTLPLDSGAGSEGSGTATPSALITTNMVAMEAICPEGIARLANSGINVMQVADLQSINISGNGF
Outline: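 Endogenous Sp1 activity was gauged in human liver HepG2 cells bearing transfected reporter units under a cis-regulating promoter. After 24 h dosing, reporter mRNA was quantified by RT-PCR with capillary electrophoresis, and activity fitted bidirectionally versus DMSO.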

[8] = ATG_SREBP_CIS: Attagene CIS-FACTORIAL HepG2 Assay for human Sterol Regulatory Element Binding (SREBP) (AID 2282962); conditions: HepG2 Attagene cis-factorial SREBP reporter, mRNA; actives raise or lower the signal
Outline: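 Endogenous factor activity is measured in HepG2 through multiplexed reporter units under cis-element control. Following a 24 h incubation, reporter transcripts are reverse-transcribed, PCR-amplified and sized by capillary electrophoresis; activity is fitted in both directions relative to DMSO.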

[9] = molecular target: Signal transducer and activator of transcription 3 (Homo sapiens) (UniProt P40763); experiment: ATG_STAT3_CIS: Attagene CIS-FACTORIAL HepG2 Assay for human Signal Transducer and Activator of Transcription 3 (STAT3) (AID 2282963); conditions: HepG2, Attagene cis-factorial STAT3 reporter transcription; actives raise or lower the signal
Chain of Signal transducer and activator of transcription 3 (Homo sapiens) (P40763 whole entry, looked up): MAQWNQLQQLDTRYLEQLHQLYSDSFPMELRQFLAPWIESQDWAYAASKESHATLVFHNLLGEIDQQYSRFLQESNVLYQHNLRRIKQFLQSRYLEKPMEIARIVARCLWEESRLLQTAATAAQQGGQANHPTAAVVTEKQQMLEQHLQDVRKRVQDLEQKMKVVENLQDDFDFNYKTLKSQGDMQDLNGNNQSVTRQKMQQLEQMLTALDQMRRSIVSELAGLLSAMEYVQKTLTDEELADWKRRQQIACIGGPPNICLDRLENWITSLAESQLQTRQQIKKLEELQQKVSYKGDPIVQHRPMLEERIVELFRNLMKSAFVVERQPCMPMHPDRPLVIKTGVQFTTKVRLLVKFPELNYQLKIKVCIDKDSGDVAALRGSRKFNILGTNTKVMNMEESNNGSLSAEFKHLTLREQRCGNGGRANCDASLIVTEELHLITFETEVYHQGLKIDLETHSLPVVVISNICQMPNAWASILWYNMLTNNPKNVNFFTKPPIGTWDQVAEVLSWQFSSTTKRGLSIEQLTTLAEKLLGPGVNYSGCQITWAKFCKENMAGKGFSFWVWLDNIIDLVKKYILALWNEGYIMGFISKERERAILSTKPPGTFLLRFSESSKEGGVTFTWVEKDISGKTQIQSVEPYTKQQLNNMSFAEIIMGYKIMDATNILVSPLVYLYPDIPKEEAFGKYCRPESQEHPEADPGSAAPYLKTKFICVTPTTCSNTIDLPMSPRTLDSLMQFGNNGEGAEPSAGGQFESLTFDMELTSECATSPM
Outline: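 Readout is reporter transcript quantified by RT-PCR and capillary electrophoresis, with 6-FAM primer extension and HpaI digestion. Total RNA is taken 24 h after dosing transiently transfected HepG2 carrying cis-regulated reporter units. Bidirectional fit against DMSO.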

[10] = ATG_TA_CIS: Attagene CIS-FACTORIAL HepG2 Assay for human TA Basal Promoter (AID 2282964); conditions: HepG2 Attagene CIS-factorial TA basal promoter reporter; actives raise or lower the signal
Outline: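 Multiplexed mRNA reporter assay, HepG2, 24 h. Reporter cDNA amplified, 6-FAM primer-extended, HpaI-cut, CE-sized; DMSO = negative control and baseline.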

Measured: AC50

Nc1nc(N)nc(-c2ccccc2)n1
inactive: all assays above

CC(C)(C)NC(=O)[C@H]1CC[C@H]2[C@@H]3CC[C@H]4NC(=O)C=C[C@]4(C)[C@H]3CC[C@]12C
active: [3] 14.1 µM
inactive: all other assays above

CCCSSCCC
inactive: all assays above

CC(C)(CO)C(O)C(=O)NCCCO (stereo not given)
inactive: all assays above

CC(=O)OCC=C(C)C
active: [3] 52.1 µM
inactive: all other assays above

CCc1occc(=O)c1O
active: [3] 28.4 µM
inactive: all other assays above

Oc1ccccc1Cc1ccccc1O
active: [2] 100 µM | [3] 26.3 µM | [8] 64.5 µM
inactive: all other assays above

CCCCCOC(=O)CCCCC
inactive: all assays above

CCCC(C)C(=O)OCC (stereo not given)
inactive: all assays above

CC(C)(C)N
inactive: all assays above

CCCCOCCOCCOC(C)=O
inactive: all assays above

O=C(O)CCCC(=O)O
inactive: all assays above

C=C[C@@]1(C)CC(=O)[C@]2(O)[C@@]3(C)[C@@H](O)CCC(C)(C)[C@@H]3[C@H](O)[C@H](OC(C)=O)[C@@]2(C)O1
active: [1] 0.803 µM | [3] 0.433 µM
inactive: all other assays above

C=CCCCCCCCCC=O
active: [3] 100 µM | [4] 64.2 µM
inactive: all other assays above

Cn1ccnc1
inactive: all assays above

Cc1c(O)cccc1O
active: [3] 127 µM
inactive: all other assays above

CCC(C)C(=O)OCCc1ccccc1 (stereo not given)
inactive: all assays above

C=CC(C)(CCC=C(C)C)OC(=O)C=Cc1ccccc1 (stereo not given)
active: [3] 1.82 µM
inactive: all other assays above

C=CCOC(=O)c1ccc(C(=O)OCC=C)c(C(=O)OCC=C)c1
active: [3] 21 µM | [4] 14.8 µM | [5] 32.5 µM
inactive: all other assays above

C=C(C)C(=O)OCCCCCCCCCCCC
active: [3] 30.9 µM
inactive: all other assays above

O=C(Cl)c1c(Cl)c(Cl)c(C(=O)Cl)c(Cl)c1Cl
active: [3] 27.9 µM
inactive: all other assays above

CC(C)CC(=O)OCc1ccccc1
inactive: all assays above

CCCC1CCCC(=O)O1 (stereo not given)
active: [4] 11 µM
inactive: all other assays above

CC(CCC(=O)O)(c1ccc(O)cc1)c1ccc(O)cc1
active: [3] 27.5 µM
inactive: all other assays above

C=C(C)C(=O)OCCOC(=O)C(=C)C
inactive: all assays above

CC(C)c1ccc(O)c(C(C)C)c1
active: [3] 2.98 µM
inactive: all other assays above

CCCCCCOC(=O)CCCCC(=O)OCCCCCC
active: [3] 19.8 µM
inactive: all other assays above

CC(C)COC(=O)CC(C(=O)OCC(C)C)S(=O)(=O)O (stereo not given)
active: [3] 29.5 µM
inactive: all other assays above

Nc1ncnc2nc[nH]c12
inactive: all assays above

C[Si]1(C)O[Si](C)(C)O[Si](C)(C)O[Si](C)(C)O[Si](C)(C)O1
active: [3] 27.2 µM
inactive: all other assays above

Cc1ccc2c(c1)CCCN2
active: [3] 65.1 µM
inactive: all other assays above

CC(C)(O)Cc1ccccc1
inactive: all assays above

C=Cc1cccc(C)c1
active: [3] 13.3 µM
inactive: all other assays above

CC1=NN(c2ccc(S(=O)(=O)O)cc2)C(=O)C1N=Nc1ccccc1 (stereo not given)
active: [3] 100 µM
inactive: all other assays above

COc1ccc(C(=O)c2ccccc2)c(O)c1
active: [1] 85.9 µM | [2] 149 µM | [3] 26.7 µM | [4] 121 µM | [5] 100 µM | [10] 121 µM
inactive: [6] | [7] | [8] | [9]

COC(=O)C=Cc1ccccc1
inactive: all assays above

CC(C)c1cccc(C(C)C)c1N
active: [3] 29.5 µM
inactive: all other assays above

Cc1noc(NS(=O)(=O)c2ccc(N)cc2)c1C
not listed: [5]
inactive: all other assays above

CCOC(=O)OC(=O)OCC
not listed: [5]
inactive: all other assays above

CC1(C)CC(O)CC(C)(C)N1[O]
not listed: [5]
inactive: all other assays above

CC(Cl)COP(=O)(OCC(C)Cl)OCC(C)Cl (stereo not given)
active: [3] 4.13 µM
not listed: [5]
inactive: all other assays above

CC(=O)OC1CCCCC1C(C)(C)C (stereo not given)
not listed: [5]
inactive: all other assays above

Cc1ccc([N+](=O)[O-])cc1N
active: [3] 45.4 µM
not listed: [5]
inactive: all other assays above

C=Cc1ccc(OC(C)=O)cc1
not listed: [5]
inactive: all other assays above

CC1CCC(=O)C1=O (stereo not given)
active: [3] 59 µM
not listed: [5] | [6]
inactive: all other assays above

C=CC(=O)OCCCCCCCC(C)C
active: [3] 7.99 µM | [4] 71.1 µM
not listed: [5] | [6]
inactive: all other assays above

N#Cc1ccc(C2CCCc3cncn32)cc1 (stereo not given)
active: [3] 23.9 µM
not listed: [5]
inactive: all other assays above

Fc1ccc(Br)cc1
not listed: [4]
inactive: all other assays above

CO[Si](C)(C)OC
active: [3] 184 µM
not listed: [5]
inactive: all other assays above

C[Si](C)(C)N[Si](C)(C)C
not listed: [4]
inactive: all other assays above
